According to PubChem BioAssay AID690 (Sanford-Burnham Center for Chemical Genomics, 2007):
In all, about 96,000 compounds went through this assay and about 80 (0.08%) were called active. No rule for the calls is given here. Only a sample is shown. Results with a measured potency or affinity are listed apart.

Each molecule was assayed against Alkaline phosphatase, placental type (Homo sapiens) (UniProt P05187) (assay: PLAP enzyme inhibitors, biochemical, luminescence, HTS (AID 690)). Conditions: purified PLAP, luminescent substrate; at 20 µM; stronger effect = higher value.
Chain of Alkaline phosphatase, placental type (Homo sapiens) (P05187 whole entry, looked up): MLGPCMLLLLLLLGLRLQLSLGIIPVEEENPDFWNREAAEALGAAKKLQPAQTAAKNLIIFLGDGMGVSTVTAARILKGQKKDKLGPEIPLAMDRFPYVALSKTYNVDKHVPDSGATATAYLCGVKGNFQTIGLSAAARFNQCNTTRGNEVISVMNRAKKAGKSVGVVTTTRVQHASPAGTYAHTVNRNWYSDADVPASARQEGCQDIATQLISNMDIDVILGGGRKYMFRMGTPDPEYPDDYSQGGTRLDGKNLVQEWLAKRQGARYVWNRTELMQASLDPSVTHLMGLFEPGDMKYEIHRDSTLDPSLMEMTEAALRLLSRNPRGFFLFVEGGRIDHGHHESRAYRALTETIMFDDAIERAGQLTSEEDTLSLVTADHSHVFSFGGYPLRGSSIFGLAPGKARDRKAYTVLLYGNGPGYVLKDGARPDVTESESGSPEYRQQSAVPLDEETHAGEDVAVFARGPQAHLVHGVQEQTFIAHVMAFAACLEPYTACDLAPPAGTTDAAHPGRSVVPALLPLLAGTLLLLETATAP

inhibition, inactive:
C[n+]1ccc(/C=C/c2ccc(Br)cc2)cc1 33.9%
CN(C)c1ccc(/C=C/c2cc[n+]([O-])cc2)cc1 5.5%
CN(C)c1nc(C(=O)NN)nc(N(C)C)n1 21.7%
CC1=C(/C=C/C(=O)O)C(C)(C)CCC1 -32.1%
O=C(COC(=O)c1ccc(Cl)c(S(=O)(=O)N2CCCC2)c1)NC1CCCC1 -44.5%
CCn1cc(/C=C(/C#N)S(=O)(=O)c2ccccc2)cn1 -12.8%
N#C/C(=C\c1ccc[nH]1)S(=O)(=O)c1ccccc1 -3.2%
Cc1ccc(S(=O)(=O)N[C@@H](CC(C)C)C(=O)NCc2ccco2)cc1 18.5%
CC1(C)OC(=O)C(=CNc2ccc(F)cc2)C(=O)O1 19.1%
O=C(Nc1ccc(F)cc1)c1ccccc1CC[N+](=O)[O-] 8.4%
COc1ccccc1/C=C1\SC(=S)N(Nc2nc(C)cc(C)n2)C1=O 0.7%
Cc1cc(C)nc(NN2C(=O)/C(=C/c3ccccc3)SC2=S)n1 12.4%
Cc1cc(C)n2nc(SCc3cc(=O)oc4cc(C)c(C)cc34)nc2n1 -31.2%
CC1(C)C(=O)Nc2ccccc2N1C(=O)COC(=O)CCSc1ccccc1 6.2%
COc1ccccc1-n1cnc(N)c1C(=O)c1ccccc1 4.4%
Cc1ccc(N2CCN(C(=O)c3ccccc3Br)CC2)c(C)c1 -48.2%
CCOC(=O)c1c(-n2c(C)cc(C=O)c2C)sc2c1CCCC2 -34.6%
CCOC(=O)c1c(N2C(=O)Nc3cc(Cl)c(Cl)cc3N2O)sc2c1CCCCC2 -30.1%
CCOC(=O)Nc1sc(C)nc1-c1ccccc1 5.8%
COC(=O)C1=C(C)N=C2SC(C)C(=O)N2C1c1cccc(F)c1 (stereo not drawn) -3.9%
CCOc1ccc(OCC)c(NS(=O)(=O)c2cccc3nsnc23)c1 -1.4%
Cn1c(C(=O)NCCN2CCOCC2)cc2sccc21 11.3%
COC(=O)c1ccc2nc(C)c(C)nc2c1 8.5%
COC(=O)c1ccc(/C=C/C(=O)c2ccc(OC)c(OC)c2)cc1 5.6%
COC(=O)c1ccc(/C=C/C(=O)c2ccc(OC)cc2)cc1 15.1%
COC(=O)c1ccc2c(c1)C(C)(C)C(/C=C/c1ccc(OC)c(OC)c1OC)=[N+]2C -29.3%
O=C(CCCCCN1C(=O)c2ccccc2C1=O)Nc1ccc(S(=O)(=O)N2CCCCC2)cc1 8.2%
c1ccc(Cc2nn3c(Cn4nnc5ccccc54)nnc3s2)cc1 15.9%
COc1ccc(CCNC(=O)C2CC(=O)N(C3CCCC3)C2)cc1OC (stereo not drawn) -44.7%
Cc1cc(=O)n2c(ccc3ccccc32)c1C#N 8.7%
CCC(C)(C)NC(=O)C(c1cccs1)N(CC1CCCO1)C(=O)Cn1nnc2ccccc21 (stereo not drawn) -0.8%
Cc1cc(C)cc(NC(=O)CSc2nnc(-c3ccccc3)n2N)c1 -9.3%
Nc1c(-c2ccc(Cl)cc2)cnn1-c1cccc([N+](=O)[O-])c1 2.9%
COc1ccc(C(=O)O/N=C(\C)c2ccccc2)cc1 2.4%
c1ccc(Nc2ccccn2)cc1 4.3%
c1ccc(Nc2cc(Nc3ccccc3)[nH]n2)cc1 11.7%
Cc1cc(-c2ccccc2)n2nc(C)c(C#N)c2n1 -0.5%
C=CCOC(=O)C1=C(C)NC(=O)NC1/C=C/c1ccccc1 (stereo not drawn) 16.7%
O=C(Cn1ccc2ccccc2c1=O)NCCC(=O)NC1CCN(Cc2ccccc2)CC1 -48.7%
O=C(N1CCOCC1)N1CCC(n2nnc3cc(F)ccc32)CC1 -19.8%
O=C(NCc1ccccc1)c1ccc(-c2ccc(F)cc2)o1 3.6%
COc1ccc(-c2nc(-c3ccc(Br)o3)no2)cc1OC -40.2%
COc1ccc(-c2noc(-c3ccc(Br)o3)n2)cc1OC 29%
Cc1ccc(CNC(=O)c2ccc(C#CC(C)(C)O)s2)cc1 20.2%
O=C(CNS(=O)(=O)/C=C/c1ccccc1)OCC(=O)N1CCC(Cc2ccccc2)CC1 -18.3%
Cc1nc2c3cnn(-c4ccccc4)c3ncn2n1 41.1%
c1ccc(-n2ncc3c2ncn2nnnc32)cc1 -8.9%
CC(C)C1N=C2c3ccccc3N=C(SCC#N)N2C1=O (stereo not drawn) -3.7%
CC(C)C1N=C2c3ccccc3N=C(SCC(=O)NCCc3ccc(S(N)(=O)=O)cc3)N2C1=O (stereo not drawn) -3.1%
COc1ccc(-n2nnnc2SCC(N)=O)cc1 20.8%
C=CCn1c(SCC(=O)Nc2ccc3c(c2)OCO3)nnc1-c1ccccc1OC -54.3%
CCn1c(CSc2nc3ccccc3s2)nnc1SCC(=O)c1ccc(O)cc1O -26.1%
C=CCn1c(SCC(=O)c2ccc(OC)cc2)nnc1-c1cc2cccc(OC)c2o1 21.9%
CCn1c(CSc2nc3ccccc3s2)nnc1SCC(=O)c1ccc(Cl)cc1 -26.1%
COc1ccc(-n2nnnc2SCC(=O)c2cccc(OC)c2)cc1 8.8%
CCOC(=O)CNC(=O)CSc1nnc(-c2ccccc2OC)n1CC -10.2%
CCn1c(SCC(=O)C(C)(C)C)nnc1-c1ccccc1OC 5.6%
COc1ccc(CNc2n[nH]c(NCc3ccc(OC)c(OC)c3)n2)cc1OC -86.4%
O=C(CC1(O)C(=O)Nc2ccccc21)c1cccnc1 (stereo not drawn) 26.9%
COc1cc2c(cc1NC(=O)CSc1nnnn1-c1ccccc1)oc1ccccc12 21.8%
CCc1ccc(C(=O)COC(=O)C(Cc2ccccc2)NC(=O)c2ccc(Cl)cc2)cc1 (stereo not drawn) -8.9%
CCc1ccc2nc3c(c(C(=O)O)c2c1)CCC3 7.8%
Cc1ccc(S(=O)(=O)N2CCC(=O)N2)cc1 -17.1%
